Experimental data from PubChem BioAssay AID652067 (The Scripps Research Institute Molecular Screening Center, 2013).
In all, about 370,000 compounds went through this assay and about 5,400 (1.5%) were called active.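 The calls were made as follows: active = activation above the mean of all tested compounds plus 3 SD (cut at about 5.5% in these data); inactive = the rest.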 The entries come from a sample that favours actives as a whole.

Test system: DAF-12 nuclear receptor (Haemonchus contortus)
Assay: hcDAF-12 driven luciferase reporter activation – cell-based, luminescence, HEK293, lit1-tk-luc reporter, primary screen (AID 652067);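 also: 100% = response to 3 µM Δ7-dafachronic acid high control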
Details: HEK293 hcDAF-12 lit1-tk-luc reporter, at 6.8 µM, active compounds read high, 0% DMSO, 100% Δ7-dafachronic acid

activation, active:
COc1ccc(OCc2cc(C(=O)N3CCCC3)no2)c2ccccc12 10.3%
COc1ccc(-c2cn3ccsc3n2)cc1 6.33%
CC(C)(C)NC(=O)C(c1ccncc1)N(C(=O)CNC(=O)c1ccco1)c1ccc2c(c1)OCO2 (stereo not given) 6.8%
COc1ccc(-n2nnnc2-c2nc3ccccc3s2)cc1 9.22%
O=C(c1cnn(-c2ccc(Cl)cc2)c1)c1ccccc1O 6.75%
O=C(NCc1cccnc1)c1nc(-c2cccs2)no1 5.95%
Cc1ccc(C)c(N2CCN(C(=O)CCc3nc(-c4cccc(C(F)(F)F)c4)no3)CC2)c1 6.2%
OC(c1ccccc1)c1nc(-c2cnc3ccccc3c2)cs1 (stereo not given) 7.43%
COc1ccc(C2COC(=O)C2=N)c(NC(=O)c2ccccc2)c1 (stereo not given) 8.16%
Cc1ccc(OC(=O)c2c(C)nn(-c3ccccc3)c2C)cc1 5.72%
Cn1c(=NC(=O)c2ccco2)sc2cccc(F)c21 10.7%
O=C(Nc1cccc2cccnc12)c1cccc(Cl)c1 5.97%
Fc1ccccc1-c1cc2cc3c(cc2cn1)OCO3 5.75%
N#Cc1c(C(F)(F)F)cc(-c2ccc(Cl)cc2)nc1SCC(=O)O 6.47%
O=C(OCC(=O)c1c[nH]c2ccccc12)c1cccc(O)c1 8.68%
CN(CC(=O)Nc1ccc(Cl)cc1)C(=O)CNC(=O)c1ccc2ccccc2c1 6.25%
NC(=O)CSc1c[nH]c2ccccc12 6.34%
O=C(Nc1ccc2c(c1)CCC2)c1ccc(Br)s1 9.52%

activation, inactive:
C=CCN1[C@@H](Cc2ccccc2)COc2cccc(N3CCSCC3)c2S1(=O)=O -1.72%
O=C(CN1CCC(NC(=O)NCc2ccccc2)CC1)Nc1ccc2c(c1)OCCO2 -0.83%
COCCN1CCn2c(nc3cc(NS(C)(=O)=O)ccc32)C1 0.72%
C[C@H](O)[C@@H]1CN2CCc3ccc(-c4ccc5c(c4)OCO5)cc3[C@@H]2C[C@@H]1N(C)C(=O)C1CCCCC1 -0.66%
Cc1ccc(Cc2c(-c3ccc(C)cc3)nc3c4ccccc4ccn23)cc1 4.63%
Cc1cc(NC(=O)c2ccco2)c(=O)n(Cc2c(F)cccc2Cl)c1 -0.57%
C[C@H](C(=O)N(C)c1ccccc1)[C@@H](O)c1ccc(Cl)cc1 -1.63%
CCOC(=O)c1ccccc1NC(=S)N1CCC(C(N)=O)CC1 -0.3%
CC(C)CNS(=O)(=O)CC1NCCc2ccccc21 (stereo not given) -2.97%
Cc1cc(NC(=O)COc2ccccc2C#N)no1 3.78%
C=CCN1C(=O)[C@@H](CC(=O)N2CCN(C(=O)c3ccco3)CC2)[C@]2(C(=O)OC)CCCCC=C12 1.06%
O=C1Nc2ccccc2OC1CC(=O)N1CCCCCCC1 (stereo not given) 1.16%
Nc1nc2cc(Cl)ccc2n1N -0.75%
CCCCNC(=O)C[C@@H]1C(=O)N(CCc2ccc(Cl)cc2)C2=CCCC[C@]21C(=O)OCC -2.83%
CCOC(=O)[C@@]12CCC3=C1N(CCC3)C(=O)[C@H](CC(=O)N1CCN(C(=O)c3ccco3)CC1)C2 0.92%
O=S1(=O)c2ccc(Br)cc2OC[C@H](Cc2ccccc2)N1Cc1cn(Cc2ccccc2)nn1 -0.79%
CCOC(=O)C1=C(C(=O)OCC)C2N(Cc3ccc(C#N)cc3)c3ccccc3[C@@]23C[C@@H](C(=O)OC)N(S(=O)(=O)c2ccc(F)cc2)C3=N1 (stereo not given in full) 0.61%
O=C(NC1CCCC1)c1cc(-c2ccccc2)on1 4.69%
Cc1cc2c(C)nc(N/N=C/c3ccccc3)nc2o1 -0.61%
O=C(CSc1nc2sc3c(c2c(=O)n1-c1ccccc1)CCCC3)NN=Cc1ccc(OCc2ccccc2)cc1 -1.69%
CN1CCN(CCNC(=O)Nc2ccccc2[N+](=O)[O-])CC1 -0.05%
CCOc1ccc(Oc2c(Cl)cnn(-c3ccc(C)cc3)c2=O)cc1 -0.82%
O=C(CCCCCN1C(=O)C2C3C=CC(C3)C2C1=O)Nc1ccccn1 (stereo not given) 2.04%
COC(=O)C1CN(CC(C)C)CCS(=O)(=O)N1Cc1ccc(F)cc1 (stereo not given) -1.55%
CCS(=O)(=O)c1ccc(-c2cccc(NC(=O)c3ccc(Br)o3)c2)nn1 1.53%
COc1ccc(Cn2cc(COC(=O)N(C)Cc3ccccc3)nn2)cc1 -0.59%
COc1ccc(-c2noc(CCC(=O)N3CCN(c4cccc(C)c4)CC3)n2)cc1 -0.53%
C/C(=N\Nc1nc2ccccc2[nH]1)c1cccs1 5.49%
Brc1ccc(C2CC(c3ccccc3)=Nc3ccccc3N2)cc1 (stereo not given) 4.68%
Cc1ccc(CN2CCCCC(NC(=O)C3CCCCC3)C2=O)cc1 (stereo not given) -1.6%
Cc1cc(-c2ccccc2)n2nc(C)c(-c3ccccc3)c2n1 -0.96%
O=C(COC(=O)c1ccccn1)NNC(=O)c1ccc(Br)cc1 -2.22%
O=C(NCc1ccco1)C1CCCN1S(=O)(=O)c1ccccc1C(F)(F)F (stereo not given) -2.37%
COc1ccc(N2CCN(C(=O)CCc3nc(-c4ccc(C)cc4)no3)CC2)cc1 -1.97%
COc1cccc(-c2nnc(SCCOc3ccc4c(C)cc(=O)oc4c3)o2)c1 0.05%
CC(C)C[C@H](NC(=O)CC1CCCC1)C(=O)N1CCC[C@H]1C(=O)NCc1ccccc1 -1.97%
COC(=O)[C@]12C[C@H](CC(=O)N3CCOCC3)C(=O)N(Cc3ccc(Cl)cc3Cl)C1=C[C@H](COCc1ccccc1)O[C@@H]2C -3.03%
CCOC(=O)c1c(NC(=S)Nc2ccccc2)sc2c1CCN(C)C2 0.34%
CC(=O)N1CCCN(C2=Nc3ccccc3Sc3ccccc32)CC1 -0.4%
CC(NC(=O)C(=O)N/N=C/c1ccc(Cl)cc1)c1ccccc1 (stereo not given) -1.03%
COc1ccc(C2CC(c3cccs3)=NN2C(=O)CSc2nnc(N)s2)cc1OC (stereo not given) -1.14%
O=C(NCCCn1ccnc1)c1cc(Br)c(Br)s1 -2.07%
O=C1Nc2ccccc2C1=NN=Cc1ccco1 1.9%
COc1cc(C(=O)Nc2ncccc2C)ccc1OCC(=O)N1CCOCC1 -1.69%
COc1ccccc1S(=O)(=O)c1c(C)cc(C)[nH]c1=O 0.35%
CN1C(=O)C(Br)(Br)CC1c1cccnc1 (stereo not given) 0.36%
CC(=O)Nc1cccc(C(=O)OCN2C(=O)c3ccccc3C2=O)c1 1.25%
CCCCN1CCN(C(=O)c2ccc3c(c2)NC(=O)C(C)(C)O3)CC1 0.06%
COC(=O)C[C@@H]1CC[C@@H]2[C@H](COc3ccc(NC(=O)c4cccc(F)c4)cc3C(=O)N2C)O1 -2.02%
COc1ccc(-n2c(SCC(=O)Nc3ccccc3-c3ccccc3)nnc2-c2cccnc2)cc1 -2.71%
COc1ccc(CN2C(=O)N3Cc4cc(OC)ccc4C3CS2(=O)=O)cc1 (stereo not given) -4.29%
CCOc1cccc(C(=O)Nc2cnn(Cc3ccccc3)c2)c1 -0.69%
CCOC(=O)c1c(NC(=S)SC)sc(C(=O)N2CCc3ccccc3C2)c1C -0.42%
Brc1ccc(COCCc2cn(Cc3ccccc3)c3ccccc23)cc1 -0.22%
CC(C)(C)C(=O)Nc1c(Br)c(C2CC2)nn1-c1ccccc1 -0.94%
CC[C@H](C)[C@H]1CNC(=O)C(=O)N1CC1CCN(CCc2ccc(OC)c(OC)c2)CC1 -1.29%
O=C(Nc1ccc([N+](=O)[O-])cc1)OCCc1ccccn1 1.17%
COCCNC(=O)c1ccccc1-c1nc(-c2ccccc2Cl)no1 2.6%
COc1ccc(N2CCN(CCNS(=O)(=O)c3ccc([N+](=O)[O-])cc3)CC2)cc1 -2.96%
COc1cccc(/C=C2\CC3(OC(C)=O)CCCN2C3)c1 (stereo not given) -1.14%
COc1ccc(C(=O)NN2C(=O)C3C(c4ccccc4)C=CC(c4ccccc4)C3C2=O)cc1 (stereo not given) 0.07%
Cc1ccccc1NC(=O)CCOc1ccccc1 0.95%
O=C(Cn1c(-c2cncs2)nc2ccccc21)NC1CCCC1 -0.67%
O=C(COC(=O)c1ccccn1)Nc1cccc2ccccc12 -0.09%
Cc1noc(C)c1NC(=O)Nc1ccc2c(c1)C(=O)N([C@H](C)CO)C[C@H](C)[C@H](CN(C)Cc1ccncc1)OCCCC[C@@H](C)O2 -0.42%
C=C1C(C(C)C)N(C)C2=NC(c3ccccc3)CC(=O)N12 (stereo not given) -1.26%
NC(=S)NN=Cc1ccc(OC(=O)COc2cc(Cl)c(Cl)cc2Cl)cn1 -1.62%
N#Cc1ccsc1NC(=O)CN1CCCCC1 -2.18%
Cc1cc(C)c(C=NNc2nc3c([nH]2)c(=O)n(C)c(=O)n3C)c(C)c1 1.11%
COc1cccc(CN(C)C(=O)CC23CC4CC(CC(C4)C2)C3)c1OC -1.43%
CCCn1c(C)cc(C(=O)COC(=O)c2c(C)nn(-c3ccccc3)c2C)c1C -1.95%
COc1cc(/C=C/C(=O)OCC(=O)NCCCc2ccccc2)ccc1O -0.23%
